Several values for one entry are separate records, joined by “and”; a condition that tells them apart may be missing. Identical values can stand only once. Compounds without any hit were thinned out: in the full panel of roughly 79,000, 15% have a hit. Activity calls are given as the source filed them. Rule as the data show it: active = growth inhibition above about 70%; inactive = the rest.

The nature of one assay: NCI Yeast Anticancer Drug Screen. Data for the mec2-1 strain (AID 157). Particulars: S. cerevisiae mec2-1 strain, at 50.0 µM, active compounds read high. Put shortly:
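Strain: mec2-1 (DNA repair/cell cycle alteration). Compound exposure, then growth measured; inhibition expressed relative to vehicle.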
In the case of `CCC[As](=O)(O)CC(C)C`, the growth inhibition is -2.8% (inactive).
For `CCCOC(=O)c1cncn1C(C)c1ccccc1` (stereo not given), the growth inhibition is 18.7% (inactive).
The same measure, in the same setting: under `C/C=C/CC1(C(C)C)C(=O)NC(=O)NC1=O` stands 11.2% (inactive) and 8% (inactive).
With `NC(N)=NCCCCCCCCCCN=C(N)N`, the growth inhibition is -20.2% (inactive).
`O=C(Nc1ccc(S(=O)(=O)Nc2ccc(N=Nc3ccc(N=Nc4ccccc4)cc3)cc2)cc1)C(N1CC1)(N1CC1)N1CC1`: the growth inhibition is -9.5% (inactive).
As for `CC1(C)C=C(NC(=O)N2CC2)C(C)(C)N1O`, the growth inhibition was 11.3% (inactive).
Regarding `CC1=CC(=O)NP(=O)(Oc2ccc(C)cc2)N1` (stereo not given), the growth inhibition is 16.1% (inactive).
As for `CCCN(CCC)C(=O)CCl`, the growth inhibition was 5.2% (inactive).
On the same count and under the same terms, with `O=[P+](O)c1ccccc1` the figure was -24.9% (inactive) and -26.3% (inactive); with `CN(C)CCNC(=O)c1ccc([N+](=O)[O-])c(C(C)(C)C(=O)Nc2ccc(N(CCCl)CCCl)cc2)c1`, -24.4% (inactive); with `CCCC(C)COC(=O)Cc1ccccc1` (stereo not given), 18.2% (inactive).
On to `CCCCOC1OCN(C2CCCCC2)CC1(C)C` (stereo not given), for which the growth inhibition is 28.1% (inactive).
With `CN(C)P1P(N(C)C)P(N(C)C)P1N(C)C` (stereo not given), the growth inhibition is 9.75% (inactive).
In the case of `C[CH2][Sn]([CH2]C)([CH2]C(=O)OC)[CH2]C(=O)OC`, the growth inhibition is 14.7% (inactive).
Same read-out and setting: under `CCCP(=S)(CCC)P(=S)(CCC)CCC` stands 19.4% (inactive); under `CCC[N+](CCC)(CCC)CCC.[Ni+2].[SH2+]C([SH2+])=Nc1ccccc1.[SH2+]C([SH2+])=Nc1ccccc1`, 18.9% (inactive).
`CC(C)c1ccc(-n2c(=S)[nH]c3ccccc3c2=O)cc1`: the growth inhibition is -7% (inactive).
On the same count and under the same terms, under `C=CC(=O)NCO` stands 15.2% (inactive); under `CCNC(=O)C(C)Br` (stereo not given), 13.1% (inactive); under `O=C1CCP(c2ccccc2)(c2ccccc2)(c2ccccc2)O1`, 11.8% (inactive).
With `O=C(N/N=C/c1cc(Br)cc(Br)c1[O-])c1ccccc1O.O=C(N/N=C/c1cc(Br)cc(Br)c1[O-])c1ccccc1O.[Cl-].[Fe+3]`, the growth inhibition is 0.15% (inactive).
`CC12CCC3C(CCC4(O)C=CCCC34C=O)C1(O)CC(O)C2c1ccc(=O)oc1` (stereo not given): the growth inhibition was -46.9% (inactive).
As to `COc1cc2c(cc1OC)C13CCN4CC5=CCOC6CC(=O)N2C1C6C5CC43` (stereo not given), the growth inhibition is -43.9% (inactive) and -36.3% (inactive).
Take `NC(=O)OCC(O)c1ccccc1` (stereo not given): the growth inhibition is 10% (inactive).
On the same count and under the same terms, under `Clc1ccc([As](c2ccc(Cl)cc2)c2ccc(Cl)cc2)cc1` stands 48.1% (inactive); under `COc1ccc2c3c1O[C@]1(C)C34CCN(C)C(C2)C42C=C[C@@]1(OC)c1c(O)ccc(O)c12`, -13.2% (inactive); under `CCOP(=S)(OCC)OP(=O)(CC)CC`, -10.1% (inactive).
On to `Cc1ccc(NC(=O)C(=O)C2C(=O)NC(=O)NC2=O)cc1C`, for which the growth inhibition is -14.3% (inactive).
As for `O=C(Nc1ccc(O)cc1)c1c(O)[nH]c(=S)[nH]c1=O`, the growth inhibition was -13.1% (inactive).
On the same count and under the same terms, with `NCCCNCCCN` the figure was -3.1% (inactive); with `COc1cccc(N2C(=O)C3C(C2=O)C2(Cl)C(Cl)=C(Cl)C3(Cl)C2(Cl)Cl)c1` (stereo not given), 45.2% (inactive); with `COCCCNP(=O)(OC(C)C)OC(C)C`, 0.85% (inactive).
For the compound `CCCCCCCCCCCCCCCCCC(=O)NC(CC(=O)OCCCCCC)c1ccc(N(CCCl)CCCl)cc1` (stereo not given), the growth inhibition is 10.8% (inactive).
As for `CC(=O)Oc1ccc([As](=O)(O)O)cc1`, the growth inhibition was -7.75% (inactive).
`[Cl][Pd]([Cl])([Cl])[Cl].[NH-]CC[NH-].[NH-]CC[NH-].[Pd+2]`: the growth inhibition is 16.9% (inactive).
In the case of `CC1(O)CCC(O)CC1CC(=O)O` (stereo not given), the growth inhibition was 8.5% (inactive).
The same measure, in the same setting: under `CCCCCC[C@@H](O)[C@@H]1C2=C(C[C@H]([C@H](O)[C@@H]3CC=CC(=O)O3)CC3=C(C(=O)OC3=O)[C@@H]1O)C(=O)OC2=O` stands 2.75% (inactive).
`CCCCCCOC(=O)C(N)Cc1ccc(OC)c(N(CCCl)CCCl)c1` (stereo not given): the growth inhibition is 3.65% (inactive).
Same read-out and setting: under `CC1CCC2NCCNC2C1` (stereo not given) stands 6.65% (inactive).
Consider `CCOC(=O)C(Cc1ccc(N(CCCl)CCCl)cc1)NC(=O)C(N)CO` (stereo not given), for which the growth inhibition was 17.6% (inactive).

The nature of another assay: NCI Yeast Anticancer Drug Screen. Data for the sgs1 mgt1 strain (AID 161).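 Also: 0% = growth of cultures given vehicle only.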 The conditions noted are these: S. cerevisiae sgs1 mgt1 strain, at 50.0 µM, active compounds read high. Put shortly:
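Test agents were incubated with a DNA-repair-mutant yeast strain. Growth was then read and compared against vehicle-treated controls.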
As for `CCC[As](=O)(O)CC(C)C`, the growth inhibition is -4.9% (inactive).
With `CCCOC(=O)c1cncn1C(C)c1ccccc1` (stereo not given), the growth inhibition is 37.5% (inactive).
As to `C/C=C/CC1(C(C)C)C(=O)NC(=O)NC1=O`, the growth inhibition is -4.2% (inactive) and 10.8% (inactive).
On the same count and under the same terms, with `NC(N)=NCCCCCCCCCCN=C(N)N` the figure was -6.05% (inactive); with `O=C(Nc1ccc(S(=O)(=O)Nc2ccc(N=Nc3ccc(N=Nc4ccccc4)cc3)cc2)cc1)C(N1CC1)(N1CC1)N1CC1`, 3.95% (inactive); with `CC1(C)C=C(NC(=O)N2CC2)C(C)(C)N1O`, -2% (inactive).
Turning to `CC1=CC(=O)NP(=O)(Oc2ccc(C)cc2)N1` (stereo not given), the growth inhibition is -4.65% (inactive).
Regarding `CCCN(CCC)C(=O)CCl`, the growth inhibition is 5.85% (inactive).
Still for that read-out and setting: with `O=[P+](O)c1ccccc1` the figure was -18.4% (inactive) and 4.85% (inactive); with `CN(C)CCNC(=O)c1ccc([N+](=O)[O-])c(C(C)(C)C(=O)Nc2ccc(N(CCCl)CCCl)cc2)c1`, 8.9% (inactive); with `CCCC(C)COC(=O)Cc1ccccc1` (stereo not given), 9.55% (inactive).
As to `CCCCOC1OCN(C2CCCCC2)CC1(C)C` (stereo not given), the growth inhibition is 27.5% (inactive).
As to `CN(C)P1P(N(C)C)P(N(C)C)P1N(C)C` (stereo not given), the growth inhibition was 2.2% (inactive).
Take `C[CH2][Sn]([CH2]C)([CH2]C(=O)OC)[CH2]C(=O)OC`: the growth inhibition is 15.5% (inactive).
In the case of `CCCP(=S)(CCC)P(=S)(CCC)CCC`, the growth inhibition is 20.9% (inactive).
Consider `CCC[N+](CCC)(CCC)CCC.[Ni+2].[SH2+]C([SH2+])=Nc1ccccc1.[SH2+]C([SH2+])=Nc1ccccc1`, for which the growth inhibition is 9.6% (inactive).
`CC(C)c1ccc(-n2c(=S)[nH]c3ccccc3c2=O)cc1`: the growth inhibition is -13.8% (inactive).
For the compound `C=CC(=O)NCO`, the growth inhibition is -1.4% (inactive).
As for `CCNC(=O)C(C)Br` (stereo not given), the growth inhibition was 23.5% (inactive).
For `O=C1CCP(c2ccccc2)(c2ccccc2)(c2ccccc2)O1`, the growth inhibition is 23.1% (inactive).
Turning to `O=C(N/N=C/c1cc(Br)cc(Br)c1[O-])c1ccccc1O.O=C(N/N=C/c1cc(Br)cc(Br)c1[O-])c1ccccc1O.[Cl-].[Fe+3]`, the growth inhibition was -4.95% (inactive).
`CC12CCC3C(CCC4(O)C=CCCC34C=O)C1(O)CC(O)C2c1ccc(=O)oc1` (stereo not given): the growth inhibition was -12.7% (inactive).
With `COc1cc2c(cc1OC)C13CCN4CC5=CCOC6CC(=O)N2C1C6C5CC43` (stereo not given), the growth inhibition was -20.9% (inactive).
Same read-out and setting: with `NC(=O)OCC(O)c1ccccc1` (stereo not given) the figure was -22.6% (inactive); with `Clc1ccc([As](c2ccc(Cl)cc2)c2ccc(Cl)cc2)cc1`, 74.3% (active).
In the case of `COc1ccc2c3c1O[C@]1(C)C34CCN(C)C(C2)C42C=C[C@@]1(OC)c1c(O)ccc(O)c12`, the growth inhibition is -12.8% (inactive).
Take `CCOP(=S)(OCC)OP(=O)(CC)CC`: the growth inhibition is -1.7% (inactive).
Consider `Cc1ccc(NC(=O)C(=O)C2C(=O)NC(=O)NC2=O)cc1C`, for which the growth inhibition was -34.6% (inactive).
Regarding `O=C(Nc1ccc(O)cc1)c1c(O)[nH]c(=S)[nH]c1=O`, the growth inhibition was 6.25% (inactive).
On to `NCCCNCCCN`, for which the growth inhibition was -3.95% (inactive).
For `COc1cccc(N2C(=O)C3C(C2=O)C2(Cl)C(Cl)=C(Cl)C3(Cl)C2(Cl)Cl)c1` (stereo not given), the growth inhibition is 53.5% (inactive).
Regarding `COCCCNP(=O)(OC(C)C)OC(C)C`, the growth inhibition is 8.6% (inactive).
For `CCCCCCCCCCCCCCCCCC(=O)NC(CC(=O)OCCCCCC)c1ccc(N(CCCl)CCCl)cc1` (stereo not given), the growth inhibition was 12.8% (inactive).
Consider `CC(=O)Oc1ccc([As](=O)(O)O)cc1`, for which the growth inhibition is 3.75% (inactive).
In the case of `[Cl][Pd]([Cl])([Cl])[Cl].[NH-]CC[NH-].[NH-]CC[NH-].[Pd+2]`, the growth inhibition was 32% (inactive).
Turning to `CC1(O)CCC(O)CC1CC(=O)O` (stereo not given), the growth inhibition was 9.45% (inactive).
In the case of `CCCCCC[C@@H](O)[C@@H]1C2=C(C[C@H]([C@H](O)[C@@H]3CC=CC(=O)O3)CC3=C(C(=O)OC3=O)[C@@H]1O)C(=O)OC2=O`, the growth inhibition is 26.7% (inactive).
The same measure, in the same setting: under `CCCCCCOC(=O)C(N)Cc1ccc(OC)c(N(CCCl)CCCl)c1` (stereo not given) stands -3.55% (inactive); under `CC1CCC2NCCNC2C1` (stereo not given), -8.9% (inactive).
In the case of `CCOC(=O)C(Cc1ccc(N(CCCl)CCCl)cc1)NC(=O)C(N)CO` (stereo not given), the growth inhibition is 4.75% (inactive).
